Reference: PubChem BioAssay
Inconclusive results are not listed. Activity calls are given as the source filed them. Unless noted, the rule behind the calls is not given here.

Assays:
[1] = GFP-Q80 aggregate reduction, neuronal-like cells, cell-based, NGF-treated PC12, GFPQ80 (AID 1614); settings: PC12 NGF-treated GFP-polyQ80 inclusion reduction;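 note: lower means fewer inclusions and 0 means no inclusions at all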
[2] = viability loss in pontine glioma line – cell-based, SU-DIPG-XVII, MIPE5.0, CellTiter-Glo, qHTS, dose response (AID 1347060; cut-off not given, nearly all actives have AC50 up to about 26 µM); settings: CellTiter-Glo ATP luminescence
[3] = viability loss in pontine glioma line – cell-based, JHH-DIPG-1, MIPE4.0, CellTiter-Glo, qHTS, dose response (AID 1347062; cut-off not given, nearly all actives have AC50 up to about 27 µM;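 for AC50: cells exposed to compound for two days before readout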); settings: JHH-DIPG-1 viability, CellTiter-Glo ATP luminescence
[4] = viability loss in pontine glioma line – cell-based, SU-DIPG-XIII, MIPE5.0, CellTiter-Glo, qHTS, dose response (AID 1347064; cut-off not given, nearly all actives have AC50 up to about 23 µM); settings: CellTiter-Glo ATP luminescence
[5] = viability loss in pontine glioma line – cell-based, SU-DIPG-XXV, MIPE5.0, CellTiter-Glo, qHTS, dose response (AID 1347065; cut-off not given, nearly all actives have AC50 up to about 26 µM;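 note: cells exposed to compound for 48 hours before ATP readout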); settings: CellTiter-Glo ATP luminescence
[6] = growth inhibition of DIPG cells – cell-based, MIPE4.0 library, CellTiter-Glo luminescence, qHTS (AID 1347066; cut-off not given, nearly all actives have AC50 up to about 30 µM;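 note: cells exposed to compound for 48 hours before readout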); settings: SU-DIPG-VI viability, CellTiter-Glo ATP luminescence
[7] = rescue of PC12 cells from polyQ htt toxicity – LDH release (AID 1610); settings: PC12 mutant huntingtin toxicity, final LDH at 4 uM, stronger effect = lower value
[8] = JHH-DIPG-1 glioma cell viability, MIPE5.0 library, CellTiter-Glo luminescence, qHTS (AID 1347067; cut-off not given, nearly all actives have AC50 up to about 26 µM;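 note: cells exposed to compound for 48 hours before readout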); settings: JHH-DIPG-1 glioma viability, CellTiter-Glo ATP luminescence
[9] = biological target: NAD(+) hydrolase SARM1 (Homo sapiens) (UniProt Q6SZW1); experiment: blocking NAD cleavage by SARM1 SAM-TIR – cell lysate, NAD-Glo luminescence (AID 1508614;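 active = compound whose remaining NAD level is above about 45 nM, limit read from the data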;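 note: higher remaining NAD means stronger inhibition of SARM1 NADase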); settings: SAM-TIR HEK293T lysate NADase, at 1 µM, stronger effect = higher value
Sequence of NAD(+) hydrolase SARM1 (Homo sapiens) (Q6SZW1 whole entry, looked up): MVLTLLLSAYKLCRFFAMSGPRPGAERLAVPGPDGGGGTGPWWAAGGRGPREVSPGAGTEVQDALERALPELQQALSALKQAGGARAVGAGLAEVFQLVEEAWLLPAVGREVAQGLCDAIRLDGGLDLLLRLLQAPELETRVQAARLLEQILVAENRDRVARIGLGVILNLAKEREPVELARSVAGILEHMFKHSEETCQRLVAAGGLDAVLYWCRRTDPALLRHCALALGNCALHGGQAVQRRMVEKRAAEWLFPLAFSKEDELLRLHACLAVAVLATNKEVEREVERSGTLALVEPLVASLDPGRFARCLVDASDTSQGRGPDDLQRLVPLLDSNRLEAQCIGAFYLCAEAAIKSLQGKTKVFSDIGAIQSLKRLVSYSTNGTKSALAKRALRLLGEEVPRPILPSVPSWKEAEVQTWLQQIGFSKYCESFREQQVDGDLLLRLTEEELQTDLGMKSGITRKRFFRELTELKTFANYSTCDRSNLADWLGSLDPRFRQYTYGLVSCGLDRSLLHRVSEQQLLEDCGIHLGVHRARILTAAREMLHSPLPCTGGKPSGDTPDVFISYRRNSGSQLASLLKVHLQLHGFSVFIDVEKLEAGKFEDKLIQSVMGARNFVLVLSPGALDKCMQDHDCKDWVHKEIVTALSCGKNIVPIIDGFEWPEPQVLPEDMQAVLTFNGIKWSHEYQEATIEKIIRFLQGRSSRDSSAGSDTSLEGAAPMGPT

[10] = compounds altering viability of human ES cells (AID 493140); settings: human embryonic stem cell survival screen; stronger effect = higher value;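 note: cells exposed to compounds for four days before counting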
[11] = blockers of MitoPT in mitochondria (AID 1580); settings: isolated mitochondria, permeability transition inhibition
[12] = biological target: ATP-dependent translocase ABCB1 (Homo sapiens) (UniProt P08183); experiment: P-glycoprotein substrate transport blockade – cell-based (AID 377; in the data active = fluorescence slope change above about 50%); settings: MDR1-expressing cells, fluorescent substrate accumulation slope; stronger effect = higher value; concentration not given here
Sequence of ATP-dependent translocase ABCB1 (Homo sapiens) (P08183 whole entry, looked up): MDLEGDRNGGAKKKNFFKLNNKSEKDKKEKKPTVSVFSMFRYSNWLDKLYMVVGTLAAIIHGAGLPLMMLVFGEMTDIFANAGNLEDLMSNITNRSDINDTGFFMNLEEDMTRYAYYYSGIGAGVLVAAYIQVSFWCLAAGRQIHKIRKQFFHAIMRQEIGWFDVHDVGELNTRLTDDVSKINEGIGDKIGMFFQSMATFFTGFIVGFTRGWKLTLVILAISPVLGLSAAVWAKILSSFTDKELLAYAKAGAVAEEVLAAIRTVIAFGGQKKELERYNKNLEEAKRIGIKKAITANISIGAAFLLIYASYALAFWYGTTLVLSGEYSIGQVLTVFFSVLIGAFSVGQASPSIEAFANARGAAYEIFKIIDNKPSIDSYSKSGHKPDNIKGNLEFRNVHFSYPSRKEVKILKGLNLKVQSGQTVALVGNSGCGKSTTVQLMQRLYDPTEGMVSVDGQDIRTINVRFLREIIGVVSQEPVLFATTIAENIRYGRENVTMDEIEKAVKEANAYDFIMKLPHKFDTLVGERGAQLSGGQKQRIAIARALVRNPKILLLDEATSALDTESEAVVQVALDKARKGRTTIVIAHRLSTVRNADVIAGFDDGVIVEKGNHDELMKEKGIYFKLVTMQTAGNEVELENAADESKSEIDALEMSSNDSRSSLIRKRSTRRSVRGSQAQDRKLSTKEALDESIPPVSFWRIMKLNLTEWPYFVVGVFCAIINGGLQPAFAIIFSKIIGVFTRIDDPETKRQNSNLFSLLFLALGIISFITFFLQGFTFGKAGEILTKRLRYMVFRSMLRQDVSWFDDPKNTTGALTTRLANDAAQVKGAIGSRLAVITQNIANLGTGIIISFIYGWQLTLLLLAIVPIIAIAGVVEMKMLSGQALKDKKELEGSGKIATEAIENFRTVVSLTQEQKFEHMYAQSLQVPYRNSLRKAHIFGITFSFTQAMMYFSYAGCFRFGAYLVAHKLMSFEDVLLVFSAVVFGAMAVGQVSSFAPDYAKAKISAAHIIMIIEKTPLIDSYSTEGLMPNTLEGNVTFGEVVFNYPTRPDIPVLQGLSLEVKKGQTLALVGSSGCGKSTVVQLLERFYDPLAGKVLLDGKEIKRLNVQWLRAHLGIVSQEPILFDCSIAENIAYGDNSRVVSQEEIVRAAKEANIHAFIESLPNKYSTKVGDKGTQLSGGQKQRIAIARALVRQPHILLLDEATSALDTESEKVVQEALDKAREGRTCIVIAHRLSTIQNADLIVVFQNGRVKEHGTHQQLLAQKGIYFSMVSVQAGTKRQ

[13] = biological target: Huntingtin (Homo sapiens) (UniProt P42858); experiment: mutant huntingtin aggregation blockers – QA1, dose response (AID 1584); settings: in vitro mutant huntingtin aggregation assay; confirmation test; at 10 µM; stronger effect = lower value
Sequence of Huntingtin (Homo sapiens) (P42858 whole entry, looked up): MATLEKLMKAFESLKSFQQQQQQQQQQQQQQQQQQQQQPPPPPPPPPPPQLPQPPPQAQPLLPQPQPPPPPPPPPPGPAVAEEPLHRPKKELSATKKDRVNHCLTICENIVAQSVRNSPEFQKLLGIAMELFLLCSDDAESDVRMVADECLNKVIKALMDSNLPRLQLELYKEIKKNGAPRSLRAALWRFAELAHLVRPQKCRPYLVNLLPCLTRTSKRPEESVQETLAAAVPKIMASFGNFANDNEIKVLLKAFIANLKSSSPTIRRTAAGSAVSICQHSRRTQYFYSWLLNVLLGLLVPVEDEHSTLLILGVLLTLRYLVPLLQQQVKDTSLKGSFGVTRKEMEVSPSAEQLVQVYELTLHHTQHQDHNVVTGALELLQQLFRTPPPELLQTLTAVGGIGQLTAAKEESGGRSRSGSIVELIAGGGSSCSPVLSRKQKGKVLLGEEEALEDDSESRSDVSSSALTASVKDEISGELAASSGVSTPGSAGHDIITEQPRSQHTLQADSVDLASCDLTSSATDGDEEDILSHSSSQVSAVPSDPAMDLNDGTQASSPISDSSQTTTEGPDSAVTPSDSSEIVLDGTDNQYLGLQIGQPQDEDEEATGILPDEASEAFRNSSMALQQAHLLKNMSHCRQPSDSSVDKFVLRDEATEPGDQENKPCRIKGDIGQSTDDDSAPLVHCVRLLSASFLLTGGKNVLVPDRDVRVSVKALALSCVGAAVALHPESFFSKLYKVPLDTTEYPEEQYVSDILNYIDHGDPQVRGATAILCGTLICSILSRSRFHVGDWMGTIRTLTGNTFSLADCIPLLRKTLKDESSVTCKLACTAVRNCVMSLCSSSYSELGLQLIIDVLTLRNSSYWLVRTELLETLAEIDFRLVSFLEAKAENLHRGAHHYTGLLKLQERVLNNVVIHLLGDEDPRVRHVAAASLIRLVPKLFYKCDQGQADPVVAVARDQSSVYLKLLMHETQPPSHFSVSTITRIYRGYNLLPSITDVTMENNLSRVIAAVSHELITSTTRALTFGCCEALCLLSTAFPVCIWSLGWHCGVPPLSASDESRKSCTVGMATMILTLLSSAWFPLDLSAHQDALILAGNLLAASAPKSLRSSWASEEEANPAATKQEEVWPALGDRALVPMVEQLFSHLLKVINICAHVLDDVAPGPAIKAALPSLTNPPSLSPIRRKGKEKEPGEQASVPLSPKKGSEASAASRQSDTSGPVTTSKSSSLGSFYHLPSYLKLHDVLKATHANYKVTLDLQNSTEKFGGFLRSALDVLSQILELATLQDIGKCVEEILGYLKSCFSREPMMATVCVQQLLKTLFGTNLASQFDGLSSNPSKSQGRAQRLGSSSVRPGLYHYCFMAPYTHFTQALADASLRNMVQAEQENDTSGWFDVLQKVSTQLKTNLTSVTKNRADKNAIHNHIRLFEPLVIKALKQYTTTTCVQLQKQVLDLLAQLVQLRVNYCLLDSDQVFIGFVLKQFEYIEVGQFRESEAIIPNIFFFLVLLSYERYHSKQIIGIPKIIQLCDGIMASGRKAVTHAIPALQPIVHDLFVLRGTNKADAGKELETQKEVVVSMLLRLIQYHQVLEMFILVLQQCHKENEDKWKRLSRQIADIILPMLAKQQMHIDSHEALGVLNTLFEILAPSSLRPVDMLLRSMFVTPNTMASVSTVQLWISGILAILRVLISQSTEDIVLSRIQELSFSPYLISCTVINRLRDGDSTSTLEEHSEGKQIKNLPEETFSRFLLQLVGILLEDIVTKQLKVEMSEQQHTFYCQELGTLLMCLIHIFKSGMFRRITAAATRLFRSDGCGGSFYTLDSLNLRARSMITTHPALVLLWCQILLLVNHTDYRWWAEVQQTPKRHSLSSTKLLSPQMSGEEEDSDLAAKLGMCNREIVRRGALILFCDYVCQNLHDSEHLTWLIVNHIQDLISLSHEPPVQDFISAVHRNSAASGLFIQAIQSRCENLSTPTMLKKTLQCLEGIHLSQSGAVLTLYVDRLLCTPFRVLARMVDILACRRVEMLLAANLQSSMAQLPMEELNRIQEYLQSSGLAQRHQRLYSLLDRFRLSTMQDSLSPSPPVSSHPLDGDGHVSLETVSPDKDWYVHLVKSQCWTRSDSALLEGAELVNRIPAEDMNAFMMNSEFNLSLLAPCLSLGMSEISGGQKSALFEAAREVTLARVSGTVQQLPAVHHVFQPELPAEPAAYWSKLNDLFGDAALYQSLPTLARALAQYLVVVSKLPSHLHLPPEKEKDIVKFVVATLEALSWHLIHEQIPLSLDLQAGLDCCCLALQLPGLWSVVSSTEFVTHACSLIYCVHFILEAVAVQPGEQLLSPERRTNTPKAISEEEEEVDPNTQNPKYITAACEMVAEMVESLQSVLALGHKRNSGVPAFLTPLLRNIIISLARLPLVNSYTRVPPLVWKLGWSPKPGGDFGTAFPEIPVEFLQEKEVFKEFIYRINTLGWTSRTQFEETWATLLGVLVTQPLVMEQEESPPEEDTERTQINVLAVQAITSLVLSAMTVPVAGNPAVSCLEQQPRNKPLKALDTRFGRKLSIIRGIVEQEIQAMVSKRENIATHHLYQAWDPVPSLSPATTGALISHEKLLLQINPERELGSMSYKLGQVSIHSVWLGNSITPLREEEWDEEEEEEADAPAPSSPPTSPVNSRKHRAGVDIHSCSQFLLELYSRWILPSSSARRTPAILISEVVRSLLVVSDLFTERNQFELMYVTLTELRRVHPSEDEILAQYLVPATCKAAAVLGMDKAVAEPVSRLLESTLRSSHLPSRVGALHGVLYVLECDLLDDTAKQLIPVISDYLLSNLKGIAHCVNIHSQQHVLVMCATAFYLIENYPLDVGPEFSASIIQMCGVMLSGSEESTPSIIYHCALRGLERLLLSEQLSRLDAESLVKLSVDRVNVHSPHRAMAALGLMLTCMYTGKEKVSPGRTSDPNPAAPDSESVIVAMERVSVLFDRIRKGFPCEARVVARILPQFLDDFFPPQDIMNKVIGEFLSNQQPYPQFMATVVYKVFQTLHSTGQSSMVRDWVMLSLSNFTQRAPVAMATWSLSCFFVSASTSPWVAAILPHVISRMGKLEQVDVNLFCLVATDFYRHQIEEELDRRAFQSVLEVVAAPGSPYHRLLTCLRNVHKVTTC

[14] = viability loss in pontine glioma line – cell-based, SU-DIPG-XIII, MIPE4.0, CellTiter-Glo, qHTS, dose response (AID 1347061; cut-off not given, nearly all actives have AC50 up to about 37 µM;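 note: cells exposed to compound for 48 hours before readout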); settings: CellTiter-Glo ATP luminescence
[15] = viability loss in pontine glioma line – cell-based, SU-DIPG-IV, MIPE4.0, CellTiter-Glo, qHTS, dose response (AID 1347063; cut-off not given, nearly all actives have AC50 up to about 30 µM;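 note: compound exposure lasted 48 hours before the viability readout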); settings: CellTiter-Glo ATP luminescence
[16] = growth inhibition of DIPG cells – cell-based, MIPE5.0 library, qHTS (AID 1347068; cut-off not given, nearly all actives have IC50 up to about 30 µM); settings: SU-DIPG-XXV viability
[17] = chitosan synthesis blockers in C. neoformans – flow cytometry, Cibacron Brilliant Red staining (AID 1347148); settings: Cryptococcus neoformans chitosan, stronger effect = lower value; at 10 µM unless noted;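 note: compound exposure lasted three days at 37 degrees C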

Structure (SMILES): Oc1ccc2c3c1OC1[C@@H](O)CC[C@@]4(O)[C@@H](C2)N(CC2CCC2)CC[C@]314 (some centres not stated)
- inclusion score [1]: 2

Structure (SMILES): C=CCN1CC[C@]23c4c5ccc(O)c4OC2C(=O)CC[C@@]3(O)[C@H]1C5 (some centres not stated)
- inclusion score [1]: 2

Structure (SMILES): C#CC1(O)CCC2C3CCC4=CC(=O)CCC4(C)C3CCC21C (configuration not stated)
- inclusion score [1]: 2
- outcome [2]: inactive
- outcome [3]: inactive
- outcome [4]: inactive
- outcome [5]: inactive
- outcome [6]: inactive

Structure (SMILES): CCN1C[C@@]2(COC)C3[C@@H](OC)[C@H]4[C@@H]1[C@]3(C(OC)C[C@H]2O)C1C[C@@]2(O)[C@H](OC(=O)c3ccccc3)C1[C@]4(OC(C)=O)[C@@H](O)[C@@H]2OC (some centres not stated)
- inclusion score [1]: 2

Structure (SMILES): C[N+](C)(C)CC(=O)[O-]
- inclusion score [1]: 2

Structure (SMILES): CC1[C@H](C)OC(=O)CC(O)CC(O)CC(O)CCC(O)C(O)C[C@]2(O)CC(O)C(C(=O)O)C(CC(OC3O[C@H](C)[C@@H](O)[C@H](N)[C@@H]3O)/C=C/C=C/C=C/C=C/CC/C=C/C=C/[C@H](C)[C@H]1O)O2 (some centres not stated)
- inclusion score [1]: 2

Structure (SMILES): NC1C[C@H]1c1ccccc1 (some centres not stated)
- inclusion score [1]: 2

Structure (SMILES): C=C[C@H]1CN2CC[C@H]1C[C@@H]2[C@H](O)c1ccnc2ccccc12
- normalised LDH release [7]: 0.806
- inclusion score [1]: 2

Structure (SMILES): O=C1CC[C@@]2(O)[C@H]3Cc4ccc(O)c5c4C2(CCN3CC2CC2)[C@H]1O5
- inclusion score [1]: 2

Structure (SMILES): C[C@@H]1O[C@@H](O[C@H]2C[C@@H](O)[C@]3(CO)C4C(CC[C@]3(O)C2)[C@@]2(O)CC[C@H](C3=CC(=O)OC3)[C@@]2(C)C[C@H]4O)[C@H](O)[C@H](O)[C@H]1O (some centres not stated)
- inclusion score [1]: 2

Structure (SMILES): N#CC(O[C@@H]1O[C@H](CO[C@@H]2O[C@H](CO)[C@@H](O)[C@H](O)[C@H]2O)[C@@H](O)[C@H](O)[C@H]1O)c1ccccc1 (some centres not stated)
- inclusion score [1]: 2
- outcome [4]: inactive
- outcome [8]: inactive

Structure (SMILES): C[C@]12CCC(=O)C=C1C=CC1C2CC[C@@]2(C)C1CC[C@@]2(O)CCC(=O)O (some centres not stated)
- remaining NAD [9]: 10 nM (inactive)

Structure (SMILES): CNC(C)[C@H](O)c1ccccc1 (some centres not stated)
- remaining NAD [9]: 10 nM (inactive)

Structure (SMILES): c1cncc(C2CCCCN2)c1 (configuration not stated)
- survival [10]: 6.5 (inactive)

Structure (SMILES): CC[C@H]1CN2CCC1C[C@@H]2[C@@H](O)c1ccnc2ccc(OC)cc12 (some centres not stated)
- inclusion score [1]: 2

Structure (SMILES): NC1=NC(=O)N2CC12 (configuration not stated)
- remaining NAD [9]: 10 nM (inactive)

Structure (SMILES): CC(CC(C(N)=O)(c1ccccc1)c1ccccc1)N(C)C (configuration not stated)
- remaining NAD [9]: 10 nM (inactive)

Structure (SMILES): C[N+]1(C)C2CCC1CC(OC(=O)C(CO)c1ccccc1)C2 (configuration not stated)
- survival [10]: 5.08 (inactive)

Structure (SMILES): CS(=N)(=O)CC[C@H](N)C(=O)O (some centres not stated)
- survival [10]: 9.75 (inactive)

Structure (SMILES): COc1cc2c(cc1O)CC1c3c(cc(O)c(OC)c3-2)CCN1C (configuration not stated)
- survival [10]: 4.08 (inactive)

Structure (SMILES): CCCCC[C@H]1C(=O)O[C@H](C)[C@H](NC(=O)c2cccc(NC=O)c2O)C(=O)O[C@@H](C)[C@@H]1OC(=O)CC(C)C
- EC50 [11]: 0.3 µM (active)

Structure (SMILES): CCC(C)C(=O)O[C@H]1[C@H](O)C2C(CN3CC(C)CCC3[C@@]2(C)O)C2C[C@]34O[C@]5(O)C(OC(=O)C(C)(O)CC)CC[C@@]3(C)C5C(OC(C)=O)[C@@H](OC(C)=O)C4[C@@]21O (some centres not stated)
- inclusion score [1]: 2

Structure (SMILES): C[N+]1(C)CCOC(O)(c2ccc(-c3ccc(C4(O)C[N+](C)(C)CCO4)cc3)cc2)C1 (configuration not stated)
- fluorescence slope change [12]: 1.8% (inactive)
- survival [10]: 3.33 (inactive)

Structure (SMILES): CN(C)Cc1c[nH]c2ccccc12
- fluorescence slope change [12]: 124% (active)
- survival [10]: 7.33 (inactive)

Structure (SMILES): CC(C)=CCCC1(C)C=Cc2c(O)c3c(c(CC=C(C)C)c2O1)OC12C(=CC4CC1C(C)(C)OC2(C/C=C(/C)C(=O)O)C4=O)C3=O (configuration not stated)
- aggregation ratio [13]: 0.274
- normalised LDH release [7]: 0.491

Structure (SMILES): CC(=O)OCC1=C(C(=O)O)N2C(=O)[C@@H](NC(=O)CCCC(N)C(=O)O)C2SC1 (some centres not stated)
- inclusion score [1]: 2

Structure (SMILES): C=CCN=C=S
- remaining NAD [9]: 10 nM (inactive)

Structure (SMILES): COC(=O)C(c1ccccc1)C1CCCCN1 (configuration not stated)
- remaining NAD [9]: 10 nM (inactive)

Structure (SMILES): CCCN1CCO[C@@H]2c3cc(O)ccc3OC[C@H]21
- outcome [2]: inactive
- outcome [14]: inactive
- outcome [3]: inactive
- outcome [15]: inactive
- outcome [5]: inactive
- outcome [6]: inactive
- outcome [8]: inactive

Structure (SMILES): C[N+](C)(C)CC#CCN1CCCC1=O
- inclusion score [1]: 2

Structure (SMILES): CCC1(CC)C(=O)NC(=O)NC1=O
- remaining NAD [9]: 10 nM (inactive)

Structure (SMILES): CC(=O)O[C@H]1C[C@H](O[C@H]2[C@@H](O)C[C@H](O[C@H]3[C@@H](O)C[C@H](O[C@H]4CC[C@@]5(C)C(CCC6C5C[C@@H](O)[C@]5(C)[C@@H](C7=CC(=O)OC7)CC[C@]65O)C4)O[C@@H]3C)O[C@@H]2C)O[C@H](C)[C@H]1O[C@@H]1O[C@H](CO)[C@@H](O)[C@H](O)[C@H]1O (some centres not stated)
- inclusion score [1]: 3

Structure (SMILES): COC(=O)[C@@H](N)CCCN=C(N)N[N+](=O)[O-]
- outcome [2]: inactive
- outcome [3]: inactive
- outcome [4]: inactive
- outcome [5]: inactive
- outcome [6]: inactive
- outcome [8]: inactive
- outcome [16]: inactive
- fold fluorescence [17]: 4.22 [at 214.4 µM] (inactive)

Structure (SMILES): Oc1ccc2c3c1O[C@H]1c4[nH]c5c(c4C[C@@]4(O)[C@@H](C2)N(CC2CC2)CC[C@]314)C[C@@]1(O)[C@H]2Cc3ccc(O)c4c3[C@@]1(CCN2CC1CC1)[C@H]5O4
- outcome [14]: inactive
- outcome [3]: inactive
- outcome [15]: inactive
- outcome [6]: inactive

Structure (SMILES): c1cncc(C2=NCCC2)c1
- fluorescence slope change [12]: 24.1% (inactive)
- survival [10]: 4.17 (inactive)

Structure (SMILES): O=C(N[C@H]1CN2CCC1CC2)c1ccc(Cl)cc1
- outcome [2]: inactive
- outcome [3]: inactive
- outcome [15]: inactive
- outcome [4]: inactive
- outcome [5]: inactive
- outcome [8]: inactive
- outcome [16]: inactive

Structure (SMILES): CCNC1(c2cccs2)CCCCC1=O (configuration not stated)
- survival [10]: 13.6 (inactive)
- remaining NAD [9]: 10 nM (inactive)

Structure (SMILES): CC1=NN=C(c2ccc(N)cc2)c2cc3c(cc2C1)OCO3
- outcome [3]: inactive
- outcome [15]: inactive
- outcome [6]: inactive

Structure (SMILES): COc1cc2c(c(OC)c1OC)-c1ccc(O)c(=O)cc1C(N)CC2 (configuration not stated)
- fluorescence slope change [12]: 63.7% (active)
- survival [10]: 6 (inactive)

Structure (SMILES): c1ccc2c(c1)[I+]c1ccccc1-2
- fold fluorescence [17]: 9.07 [at 179.1 µM] (inactive)

Structure (SMILES): CO[C@H]1[C@H](O)[C@@H](O[C@H]2CC[C@]3(C=O)C4CC[C@]5(C)[C@@H](C6=CC(=O)OC6)CC[C@]5(O)C4CC[C@@H]3C2)O[C@@H](C)[C@@H]1O (some centres not stated)
- inclusion score [1]: 0.5

Structure (SMILES): C[C@]12N[C@H](Cc3ccccc31)c1ccccc12
- fluorescence slope change [12]: 55.9% (active)
- survival [10]: 15.6 (inactive)

Structure (SMILES): O=C1CN=C(c2ccccc2Cl)c2cc([N+](=O)[O-])ccc2N1
- inclusion score [1]: 2

Structure (SMILES): c1ccc(CCCN2CCN(CCOC(c3ccccc3)c3ccccc3)CC2)cc1
- AC50 [3]: 20.9 µM (active)
- AC50 [15]: 23.5 µM (active)

Structure (SMILES): O=C(O)CCCO
- remaining NAD [9]: 10 nM (inactive)

Structure (SMILES): C/C(O)=C(\C#N)C(=O)Nc1cc(Br)ccc1Br
- survival [10]: 124 (inactive)
- outcome [14]: inactive
- outcome [3]: inactive
- outcome [4]: inactive
- outcome [5]: inactive
- outcome [8]: inactive
- outcome [16]: inactive
- fold fluorescence [17]: 3.51 [at 138.9 µM] (inactive)

Structure (SMILES): O=C1C2CCN(CC2)C1(CO)CO
- fold fluorescence [17]: 9.13 [at 269.9 µM] (inactive)

Structure (SMILES): CN1CCc2cc3c(cc2[C@H]1[C@@H]1OC(=O)c2c1ccc1c2OCO1)OCO3
- fluorescence slope change [12]: 0.5% (inactive)
- inclusion score [1]: 1.5
- survival [10]: 5.92 (inactive)
